The whole screen tested about 16,000 compounds, of which about 5,800 (36%) were called active. About 23% were inconclusive and are not listed. The list shows a part of the results. Unmarked numbers belong to inactive results. Calls follow the shape of the dose curve; as a rule, active = well fitted curve in the direction sought with a large enough effect; inconclusive = small, poorly fitted or top-dose-only effect, or effect the other way; inactive = no such curve, though single readings can be large or run the other way.
Molecular target: Cytochrome P450 2C19 (Homo sapiens) (UniProt P33261)
Test: Cytochrome panel assay with activity outcomes
Conditions: recombinant CYP, pro-luciferin dealkylation, luminescence, p450-cyp2c19; series mostly up to 57.1 µM
% is scaled to controls: 0 for no effect and ±100 for the full control effect.

Sequence of Cytochrome P450 2C19 (Homo sapiens) (P33261 whole entry, looked up): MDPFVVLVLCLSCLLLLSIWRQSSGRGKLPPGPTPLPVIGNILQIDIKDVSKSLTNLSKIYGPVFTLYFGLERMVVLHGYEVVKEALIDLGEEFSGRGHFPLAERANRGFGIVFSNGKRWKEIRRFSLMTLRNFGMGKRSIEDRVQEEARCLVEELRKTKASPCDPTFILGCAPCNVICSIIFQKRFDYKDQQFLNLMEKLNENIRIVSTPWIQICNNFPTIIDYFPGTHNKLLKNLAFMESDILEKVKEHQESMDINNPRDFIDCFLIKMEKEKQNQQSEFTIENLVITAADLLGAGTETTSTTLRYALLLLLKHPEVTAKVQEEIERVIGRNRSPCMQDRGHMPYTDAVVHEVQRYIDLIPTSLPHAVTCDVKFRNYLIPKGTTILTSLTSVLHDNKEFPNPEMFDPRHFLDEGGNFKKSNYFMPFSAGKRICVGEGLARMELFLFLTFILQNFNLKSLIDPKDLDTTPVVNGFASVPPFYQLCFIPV

SMILES	AC50	activity, negative = inhibition
COCC(=O)N1CCC[C@@]2(CCN(c3ncccn3)C2)C1	inactive	
O=c1cnc2cnc(Oc3cccc(Cl)c3)nc2n1C1CC1	15800 nM (active)	
COC(=O)c1nn(-c2ccc(OC)cc2)c(=O)cc1Oc1cccc(Cl)c1	14100 nM (active)	
Cc1c(-c2ccc(O)cc2)nn(-c2ccc(O)cc2)c1-c1ccc(OCCN2CCCCC2)cc1	inactive	
O=C(Nc1ccc(F)cc1)c1ccc(-n2ccnc2)nc1	70.8 nM (active)	
NC(=O)NC(=O)Nc1ccccc1Cl	inactive	
C=CCn1c(SCC(=O)N2CCc3ccccc3C2)nc2ccccc2c1=O	1580 nM (active)	
O=C(c1cnccn1)N1CCC2(CC1)CN(c1cccc(-c3ccccc3)c1)C2	inactive	
O=C(O)c1cc(S(=O)(=O)NCC2CCCO2)ccc1Cl (centres undefined)	inactive	
O=C(CCCn1c(=S)[nH]c2ccc(Br)cc2c1=O)NCC1CCCO1 (centres undefined)	3550 nM (active)	
O=C(c1ccccc1)c1ccc(OCCn2cnc3ccccc3c2=O)cc1	1580 nM (active)	
Cc1nn(CC(=O)NCCN2CCOCC2)c(C)c1[N+](=O)[O-]	inactive	
CN(C)Cc1ccccc1-c1cc(-n2ccnc2)ncn1	25100 nM (active)	
O=C(NC1CCCC1)c1cccnc1N1CCCCCC1	8910 nM (active)	
C[C@@H](C(=O)O)[C@H]1C[C@]1(C)[C@H](NC(=O)OCc1ccccc1)c1ccccc1	7940 nM (active)	
CCN1CCN(c2cc(=O)n(-c3cc(Cl)ccc3C)c(=O)[nH]2)CC1	inactive	
CSc1nc2c(c(=O)[nH]1)C(c1ccncc1)C(C(=O)OC(C)C)=C(C)N2 (centres undefined)	1120 nM (active)	
CCOc1ccc(/C=C2\C(=O)c3ccccc3OC2c2ccccc2)cc1 (centres undefined)	1120 nM (active)	
CCOC(=O)N/N=C1/C[C@@H](O)[C@@H](O)[C@@H]2[C@@H]3C(=O)N(c4cccc(Oc5ccccc5)c4)C(=O)[C@H]3CC[C@H]12		42.4% [at 11.4 µM]
COc1ccc(COC(=O)N/N=C2/C[C@@H](O)[C@@H](O)[C@@H]3[C@@H]4C(=O)N([C@@H](C)c5ccccc5)C(=O)[C@H]4CC[C@H]23)cc1		1.27% [at 11.4 µM]
c1ccc(C(c2ccccc2)N2CCCC3(CCNCC3)C2)cc1	inactive	
Nc1ncnc2c1ncn2C1CCCC1	inactive	
CSc1nnc(-c2sc(-c3ccccc3)nc2C)n1C	inactive	
O[C@@](CCN1CCCCC1)(c1ccccc1)C1CCCCC1	inactive	
COc1cccc(Cn2c(=O)cnc3cnc(Oc4cccc(Cl)c4)nc32)c1	25100 nM (active)	

SMILES	AC50	activity, negative = inhibition
COc1cc(C(=O)NC(=S)Nc2cccc(-c3cc4ccccc4oc3=O)c2)cc(OC)c1OC	5010 nM (active)	
CN(C(=O)c1cnc(N2CCN(c3ncccn3)CC2)c2ccccc12)c1ccc(Cl)cc1	1580 nM (active)	
COc1ccc(C2/C(=C(/O)c3ccccc3)C(=O)C(=O)N2c2ccccn2)c(OC)c1 (centres undefined)	inactive	
COC(=O)c1cc2c(ccn2-c2ccc(F)cc2)n1CC(C)C	3160 nM (active)	
Cc1cccc(NC(=S)Nc2ccc(Br)cc2)c1	708 nM (active)	
COCC(=O)N(C)c1nnc(-c2ccc([N+](=O)[O-])cc2)s1	inactive	
Cn1c(=S)c2[nH]c(SCc3cccnc3)nc2n(C)c1=O		23.1% [at 11.4 µM]
Oc1ccc(Cc2cc(Cl)cc(Cl)c2O)cc1Cl	1260 nM (active)	
CC(CO)(CO)Nc1ncnc2ccccc12		1.8% [at 11.4 µM]
COC(=O)C1CCN(c2cc(=O)n(C3CCCCC3)c(=O)[nH]2)CC1	3980 nM (active)	
Cc1ccccc1-n1nc2c(c1NC(=O)c1ccc(S(=O)(=O)N(C)C)cc1)CSC2	inactive	
C[C@@H]1O[C@H]2C3=C(C(=O)[C@H]4O[C@@H]4[C@H]3O)[C@@H]1[C@@H]1[C@@H](C)OC=C3[C@H](O)[C@H]4O[C@@H]4/C(=N\OCc4ccccc4)[C@]312	631 nM (active)	
COc1ccccc1S(=O)(=O)Nc1ccc(-c2nnc3n2CCCCC3)cc1	inactive	
CCNc1ncc2ncc(=O)n(CCc3ccccc3)c2n1	631 nM (active)	
COc1ccccc1N1CCN(CCn2c(=O)[nH]c3c([nH]c4ccccc43)c2=O)CC1	inactive	
COc1ccc(S(=O)(=O)N2CCc3ccccc3C2)cc1OC	447 nM (active)	
CC1(C)Oc2ccc(NC(=O)c3ccco3)cc2O1	14100 nM (active)	
CCCCOc1ccc(CC(=O)NO)cc1		-1.35% [at 25.6 µM]
CC(=O)N[C@@H](C(=O)O)C(C)(C)SN=O	inactive	
Cc1ncc(CO)c(CO)c1O		-13.5% [at 25.6 µM]
COc1cc(-c2nnc(COC(=O)c3c4c(nc5ccccc35)CCCC4)o2)cc(OC)c1OC	1780 nM (active)	
COc1cccc(-c2cncnc2Nc2ccc(F)cc2)c1	398 nM (active)	
CCn1c(-c2ccccc2Cl)nn(CC(=O)Nc2ccccc2OC)c1=S	891 nM (active)	
O=C(Nc1ccc2oc(=O)c(C(=O)O)cc2c1)Oc1ccccc1		18.7% [at 11.4 µM]
COC(=O)N1CCC2(CC1)CCN(c1ccncc1)CC2	inactive	

SMILES	AC50	activity, negative = inhibition
O=C(O)CCC(O)=C1S(=O)(=O)OCCOS1(=O)=O		3.76% [at 11.4 µM]
Cc1cccc(N2CCN(CC(=O)Nc3ccc(-n4cnnn4)cc3)CC2)c1C	inactive	
COC(=O)c1nn(-c2ccccc2)c(=O)cc1Oc1ccccc1	14100 nM (active)	
COc1ccc(-c2nc3cnc(Nc4cccc(OC)c4)nc3n(Cc3cccs3)c2=O)cc1	inactive	
CC(=O)C1=C(NC(=O)c2ccc(F)cc2)CC2C1C2(C)C (centres undefined)	3160 nM (active)	
COC(=O)CSc1cc(C(F)(F)F)nc(-c2ccccn2)n1	inactive	
O=C(CSCc1cccc(Cl)c1)N/N=C/c1ccc(OCC(=O)N2CCCCC2)cc1	3160 nM (active)	
O=C1C2C3C=CC(C3)C2C(=O)N1/N=C/c1cn(Cc2ccc(F)cc2)c2ccccc12 (centres undefined)	11200 nM (active)	
COc1ccccc1CNc1cc(-c2ccccc2C)ncn1	1000 nM (active)	
COC(=O)[C@]1(C)CCC(c2ccc(C)cc2)=C(CC(=O)O)C1		11.9% [at 11.4 µM]
CC1(C)CC(NC(=O)c2ccc3c(c2)OCO3)CC(C)(C)N1	inactive	
NC(=Nc1ccccc1)NC(=O)c1nc(Cl)c(N)nc1N	inactive	
O=C(NNC(=S)NCc1ccco1)c1ccc(Cl)s1	7940 nM (active)	
O=C(CCCN1C(=O)C2C3C=CC(C3)C2C1=O)N1CCN(c2ccccc2)CC1 (centres undefined)	inactive	
CCN(CC)S(=O)(=O)c1ccc(OC)c(NC(=O)CSc2ccccc2)c1	11200 nM (active)	
C[C@@H](N)C(=O)O	inactive	
Cc1cc([N+](=O)[O-])ccc1-c1ccc(C2Nc3ccccc3C(=O)N2O)o1 (centres undefined)	4470 nM (active)	
CCNc1ncc2nc(-c3ccc(Cl)cc3)c(=O)n(-c3ccccc3)c2n1	inactive	
CCOC(=O)C1CCCN(C(=O)c2sc3nc(-c4ccc(OC)cc4)cn3c2C)C1 (centres undefined)	7940 nM (active)	
CCCC[C@H](CC)CN1CN(C[C@@H](CC)CCCC)CC(C)(N)C1		-6.91% [at 25.6 µM]
Cc1cc2c(s1)CCCCC(=O)N2	22400 nM (active)	
COc1nc(OCCNC(C)=O)nc(N(C)C)n1	inactive	
CC(C)N(Cc1ccccc1)S(=O)(=O)c1n[nH]c(C(C)(C)C)n1		-40.1% [at 11.4 µM]
CN(C)C(=O)CSC1c2ccccc2C(=O)N1c1ccccc1 (centres undefined)	inactive	
CO[C@]1(C2=NCCN2)COc2ccccc2O1	inactive	

SMILES	AC50	activity, negative = inhibition
O=C(/C=C\c1ccc2c(c1)OCO2)c1ccc(F)cc1	1000 nM (active)	
CCc1cccc(NC(=O)CN(C)S(=O)(=O)c2cnc[nH]2)c1	447 nM (active)	
C[C@H](NC(=O)c1ccc(Cl)c(Cl)c1)c1ccc(-c2ccccc2)cc1	1260 nM (active)	
COc1ccc(O[C@H]2C=C[C@@H](c3ccccc3)O[C@H]2COC(=O)CC/C(C)=N/OCC[C@@H]2C=C[C@H](OC(C)=O)[C@H](COC(C)=O)O2)cc1	398 nM (active)	
O=C1C(Cl)=C(Sc2nnc3c4ccccc4c4ccccc4c3n2)C(=O)c2ccccc21	1580 nM (active)	
CC(Cc1ccccc1)C(=O)NCc1ccccn1 (centres undefined)	inactive	
c1ccc(C2OCC3(CO2)COC(c2ccccc2)OC3)cc1 (centres undefined)	2510 nM (active)	
C=CC[C@@H]1C=C[C@H](ON=C(C)C)[C@H](CO)O1		-4.34% [at 11.4 µM]
COc1ccc(NC(=O)N2CCCC3(CCN(C(=O)c4ccco4)CC3)C2)cc1	inactive	
CCOC(=O)c1[nH]c(C(=O)O)c(CCC(=O)OC)c1C	inactive	
CC(=O)OC[C@@H]1O[C@@H](O/N=C2/C[C@@H](O)[C@@H](O)[C@@H]3[C@@H]4C(=O)N(C[C@@H]5CCCO5)C(=O)[C@H]4CC[C@@H]23)[C@H](OC(C)=O)[C@H](OC(C)=O)[C@@H]1OC(C)=O		3.68% [at 11.4 µM]
COCCn1c(=O)c(C)nc2cnc(N(C)C)nc21	inactive	
FC(F)(F)c1nnc2c(Sc3ccc(Cl)cc3)nc3ccccc3n12	inactive	
O=c1cc(N2CCC(Cc3ccccc3)CC2)[nH]c(=O)n1C1CCCCC1	3160 nM (active)	
CCCCOc1ccc(CNn2c(C)nc3ccccc3c2=O)cc1	112 nM (active)	
N#Cc1c2c(c(-n3cnc4ccccc43)n3c1nc1ccccc13)CCC2	inactive	
O=C(N/N=C/c1ccccn1)c1ccco1	inactive	
CN(C)CCCn1c2ccccc2c2cnccc21		26.7% [at 11.4 µM]
N=C(N)c1ccc(N=Nc2c(O)ccc3c2[nH]c2ccccc23)cc1	1260 nM (active)	
COc1cc(/C=C\C(=O)N2CCC=CC2=O)cc(OC)c1OC	inactive	
CN1CCN(c2ccc([N+](=O)[O-])cc2S(=O)(=O)N2CCOCC2)CC1	inactive	
COC(=O)[C@@]1(Cc2ccccc2)[C@H]2c3cc(C(=O)N4CCCC4)n(Cc4cc(F)cc5c4OCOC5)c3C[C@H]2CN1C(=O)c1ccccc1	251 nM (active)	
COc1ccc(O[C@H]2C=C[C@@H](c3ccccc3)O[C@@H]2CO/N=C(\C)CCN2CCc3nc(-c4ccccc4)c(-c4ccccc4)cc3C2)cc1	251 nM (active)	
Cc1c(C2CCN(CCc3ccccc3)CC2)noc1-c1ccc(Cl)cc1	inactive	

— PubChem BioAssay AID1851 (National Center for Advancing Translational Sciences (NCATS), 2009)
